Assay results taken from PMC4552634, “A New Set of Chemical Starting Points with Plasmodium falciparum Transmission-Blocking Potential for Antimalarial Drug Discovery” (PLoS ONE, 2015).
In all, about 13,000 compounds went through this assay and about 3,200 (25%) showed an effect of 50% or more. The list shows a part of the results.

These molecules were tested on P. falciparum stage V gametocytes. Details: 48 h, 5 µM; inhibitor.
Parameters: BacTiter-Glo ATP luminescence viability of purified stage V gametocytes in 384-well plates, per cent inhibition versus DMSO

First: Cn1ncc2c3c(CCN4CCC(NCc5ccc6c(c5)NC(=O)CO6)CC4)c(Cl)cnc3ccc21 [TCMDC-136023]
Second: COc1nc2c(CCN3CCC(NCc4ccc5c(c4)NC(=O)CO5)CC3)c(Cl)cnc2cc1F [TCMDC-135767]
The “% Inhibition” value of the first is higher: 91.21% for the first, 23.61% for the second.

Compared with `COc1cc(F)c2ncc(Cl)c(CCN3CCC(NCc4ccc5c(c4)NC(=O)CO5)CC3)c2c1` [TCMDC-135623], `C=CC12CCN(CC1)C(C(O)c1ccnc3ccc(OC)cc13)C2` (stereo not drawn) [TCMDC-124047] is lower in “% Inhibition” value: 24.82% for the first, -22.19% for the second.

First: CC(=O)c1ccc(N2C(=O)C3C(Cc4ccc(OC(C)(C)C)cc4)NC4(C(=O)N(Cc5ccc(C(C)(C)C)cc5)c5ccccc54)C3C2=O)cc1 (stereo not drawn) [TCMDC-139773]
Second: CCN(CC)CCN(Cc1ccc(-c2ccc(C(F)(F)F)cc2)cc1)C(=O)Cn1c(SCc2ccc(F)cc2)nc(=O)c2ccccc21 [TCMDC-140983]
The “% Inhibition” value of the first is lower: 1.15% for the first, 87.16% for the second.

Compared with `C=CCc1cc(Cc2cnc(N)nc2N)c2ccc(C)nc2c1O` [TCMDC-137628], `Cc1nc2nc(N)nc(N)c2c(C)c1Cc1cccc(C#N)c1` [TCMDC-137646] is lower in “% Inhibition” value: -3.473% for the first, -13.13% for the second.

First: Cc1cccc(CNc2nccc3[nH]c4ccccc4c23)c1 [TCMDC-136334]
Second: CN(C)c1cccc2c1nc(-c1ccco1)n2CCNCc1ccccc1 [TCMDC-133484]
The “% Inhibition” value of the first is lower: -2.626% for the first, 72.16% for the second.

First: CN(C)CCCN(C)c1cccc2c1nc(-c1cccnc1)n2CCNCc1ccccc1 [TCMDC-133440]
Second: CN(CCc1ccccn1)c1cccc2c1nc(-c1cccnc1)n2CCNCc1ccccc1 [TCMDC-133439]
The “% Inhibition” value of the first is higher: 88.37% for the first, -10.58% for the second.

Compared with `CN(C)CCNc1cc(-c2cccnc2)nc(-c2ccncc2)n1` [TCMDC-125595], `CCN(CC)C(=O)c1cnc(-c2ccccc2)nc1Oc1cccc(Cl)c1` [TCMDC-124780] is higher in “% Inhibition” value: -4.49% for the first, 14.15% for the second.

First: Cc1nc(N)nc(N)c1CCCOc1ccc(Br)cc1 [TCMDC-138068]
Second: Cc1nc(N)nc(N)c1OCCCOc1ccccc1Br [TCMDC-131364]
The “% Inhibition” value of the first is lower: -19.95% for the first, -0.5645% for the second.

Compared with `CC(=O)c1cccc(NC(=O)N2CCCN(CCCCCNC(=O)/C=C/c3ccc(Cl)c(Cl)c3)CC2)c1` [TCMDC-135752], `CN1CCCC1CCNC(=O)[C@H](CC1CCCCC1)NC(=O)c1ccc(O)c(-c2ccc(Cl)c(Cl)c2)c1` (stereo partly drawn) [TCMDC-140855] is higher in “% Inhibition” value: -19.76% for the first, 48.17% for the second.

First: COc1ccc(-c2nc(NC(=O)Cc3coc4cc(OC)ccc34)sc2C)cc1 [TCMDC-124497]
Second: COc1cccc(OC2CCN(C(=O)c3ccc(-c4ccc(N5CCCC5=O)cc4C)cc3)CC2)c1 [TCMDC-136524]
The “% Inhibition” value of the first is lower: 27.62% for the first, 29.3% for the second.

First: CCN(CC)CCN(Cc1ccc(-c2ccc(C(F)(F)F)cc2)cc1)C(=O)Cn1c(CCc2cccc(F)c2F)nc(=O)c2ccc(F)cc21 [TCMDC-141095]
Second: CCN(CC)CCN(Cc1ccc(-c2ccc(C(F)(F)F)cc2)cc1)C(=O)Cn1c(CCc2cccc(F)c2F)nc(=O)c2cc(F)ccc21 [TCMDC-141096]
The “% Inhibition” value of the first is lower: 68.69% for the first, 73.36% for the second.

Compared with `CCN(CC)CCN(Cc1ccc(-c2ccc(C(F)(F)F)cc2)cc1)C(=O)Cn1c(CCc2cccc(F)c2F)nc(=O)c2ccc(C(F)(F)F)cc21` [TCMDC-141071], `CCN(CC)CCN(Cc1ccc(-c2ccc(C(F)(F)F)cc2)cc1)C(=O)Cn1c(CCc2cccc(F)c2F)nc(=O)c2ccc(C)cc21` [TCMDC-141086] is higher in “% Inhibition” value: 34.24% for the first, 74.83% for the second.

First: CCN(CC)CCN(Cc1ccc(-c2ccc(C(F)(F)F)cc2)cc1)C(=O)Cn1c(SCc2ccc(F)cc2)cc(=O)c2ccccc21 [TCMDC-140791]
Second: CCN(CC)CCN(Cc1ccc(-c2ccc(C(F)(F)F)cc2)cc1)C(=O)Cn1c(SCc2ccc(F)cc2)nc(=O)c2sccc21 [TCMDC-140572]
The “% Inhibition” value of the first is higher: 99.53% for the first, 78.9% for the second.

Going from `CCN(CC)CCN(Cc1ccc(-c2ccc(C(F)(F)F)cc2)cc1)C(=O)Cn1c(CCc2cccc(F)c2F)nc(=O)c2cc(F)c(F)cc21` [TCMDC-141089] to `CCN(CC)CCN(Cc1ccc(-c2ccc(C(F)(F)F)cc2)cc1)C(=O)Cn1c(CCc2cccc(F)c2F)nc(=O)c2cc(C)ccc21` [TCMDC-141014], the “% Inhibition” value falls from 67.52% to 48.99%.

First: CCCCCCC(C)c1cc(O)c2c(c1)OC(=O)CC2(CC)c1ccccn1 (stereo not drawn) [TCMDC-131681]
Second: CCc1cccc(OCC2CCCN(c3ccc(C(=O)NC4CC4)cn3)C2)c1 (stereo not drawn) [TCMDC-134039]
The “% Inhibition” value of the first is lower: -3.085% for the first, 7.857% for the second.

Going from `c1cc(CNC2Cc3ccc(-c4cccs4)cc3C2)cc(-n2ccnc2)c1` (stereo not drawn) [TCMDC-134830] to `CCN(CC)CCN(Cc1ccc(-c2ccc(C(F)(F)F)cc2)cc1)C(=O)Cn1c(CCc2cccc(F)c2F)nc(=O)c2sccc21` [TCMDC-140937], the “% Inhibition” value rises from -2.028% to 80.29%.

Going from `CC(C)C[C@H](NC(=O)c1ccc(OCCN2CCOCC2)cc1)C(=O)NC(/C=N/N1CCCC1=O)C(C)C` (stereo partly drawn) [TCMDC-136276] to `O=C(Nc1ccc(F)c(F)c1)c1ccc(CN2CCCN(Cc3cccc(O)c3)CC2)cc1` [TCMDC-136390], the “% Inhibition” value falls from 20.05% to -4.727%.

Going from `CCN(CC)CCN(Cc1ccc(-c2ccc(C(F)(F)F)cc2)nc1)C(=O)Cn1c(SCc2ccc(F)cc2)nc(=O)c2sccc21` [TCMDC-140573] to `CCN(CC)CCN(Cc1ccc(-c2ccc(C(F)(F)F)cc2)cc1)C(=O)Cn1c(CCc2ccc(F)cc2)nc(=O)c2sccc21` [TCMDC-140779], the “% Inhibition” value rises from 27.02% to 90.56%.

First: Cc1cccc(C)c1C1CCN(C2CCC(NC(=O)/C=C/c3ccccc3)CC2)CC1 (stereo not drawn) [TCMDC-132879]
Second: CCc1sc(N2CCN(C)CC2)nc1C(=O)Nc1ccc(F)cc1C(F)(F)F [TCMDC-134298]
The “% Inhibition” value of the first is lower: -22.62% for the first, 16.91% for the second.

For `CC(=O)Nc1ncc(C(=O)Nc2cccc(-c3cccc(-c4nc5ccc(C(F)(F)F)cc5[nH]4)c3)c2)s1` [TCMDC-136918], the “% Inhibition” value was 17.49%.
